Common to all, as to parameters: scale not given: direction of the effect not stated beside the values
The target in assay [1] is Protein translocase subunit SecA (Escherichia coli (strain K12)) (UniProt P10408). The assay can be described thus: Assay to Identify E. coli SecA ATPase Inhibitors. It counts as functional. The settings on record: 30 µM.
Assay [2] concerns the target T1, Ubiquitin-activating enzyme e1, putative (Leishmania donovani (strain BPK282A1)) (UniProt E9BSI1).
T1 sequence (whole entry): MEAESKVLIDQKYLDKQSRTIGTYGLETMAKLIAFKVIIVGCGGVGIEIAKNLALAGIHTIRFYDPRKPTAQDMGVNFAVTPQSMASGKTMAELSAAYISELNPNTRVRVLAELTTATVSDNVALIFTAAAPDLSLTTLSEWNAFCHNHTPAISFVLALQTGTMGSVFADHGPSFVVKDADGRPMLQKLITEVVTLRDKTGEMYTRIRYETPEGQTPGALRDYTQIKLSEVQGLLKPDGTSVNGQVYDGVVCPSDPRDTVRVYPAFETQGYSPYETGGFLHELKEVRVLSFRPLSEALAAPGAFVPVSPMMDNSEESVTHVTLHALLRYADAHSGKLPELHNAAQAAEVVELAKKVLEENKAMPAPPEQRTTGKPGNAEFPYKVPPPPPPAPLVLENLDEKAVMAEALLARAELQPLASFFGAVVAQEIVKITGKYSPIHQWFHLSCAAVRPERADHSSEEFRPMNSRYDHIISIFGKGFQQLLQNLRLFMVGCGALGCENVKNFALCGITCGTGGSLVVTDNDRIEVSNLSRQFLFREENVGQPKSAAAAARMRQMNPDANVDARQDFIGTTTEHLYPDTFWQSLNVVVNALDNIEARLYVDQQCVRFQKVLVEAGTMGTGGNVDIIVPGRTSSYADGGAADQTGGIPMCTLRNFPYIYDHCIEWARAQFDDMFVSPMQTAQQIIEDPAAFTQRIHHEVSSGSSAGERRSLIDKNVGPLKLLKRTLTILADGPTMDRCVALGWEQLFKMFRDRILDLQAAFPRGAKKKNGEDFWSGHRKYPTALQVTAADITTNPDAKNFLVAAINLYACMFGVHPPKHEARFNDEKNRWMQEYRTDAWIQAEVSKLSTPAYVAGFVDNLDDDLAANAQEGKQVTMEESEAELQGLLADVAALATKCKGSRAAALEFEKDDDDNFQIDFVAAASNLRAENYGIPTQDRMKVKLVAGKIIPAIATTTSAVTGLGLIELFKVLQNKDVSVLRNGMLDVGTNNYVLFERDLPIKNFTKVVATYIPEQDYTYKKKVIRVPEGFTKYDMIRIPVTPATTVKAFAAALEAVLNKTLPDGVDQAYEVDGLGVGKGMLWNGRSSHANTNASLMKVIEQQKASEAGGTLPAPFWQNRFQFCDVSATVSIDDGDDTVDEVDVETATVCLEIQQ
The assay can be described thus: Leishmania donovani Ubiquitin Activating Enzyme (LdE1). It counts as functional. The settings on record: 30 µM.

For assay [3], the target named is AMP-activated protein kinase, AMPK (Homo sapiens) (UniProt P54646+O43741+P54619+Q9UGJ0+Q9Y478+Q13131+Q9UGI9). In words: AMP-dependent Kinase enzyme assay. An in vitro enzyme assay that detects ADP turnover that is directly proportional to AMPK activity. This uses naive AMPK that is activated during the assay with MK-8722. The settings on record: 30 µM. It counts as functional.

Assay [4] has as its target Sialic acid-binding Ig-like lectin 9 (Homo sapiens) (UniProt Q9Y336). In words: Hs-Siglec9 ALPHAscreen SOP 20170721. To be noted: 10 µM. On the technique in general: Alpha assays give light when donor and acceptor beads are brought close together.
For assay [5], the system named is Trypanosoma cruzi. The assay can be described thus: Trypanosoma cruzi phosphomannomutase and mannose-1-phosphate guanylyltransferase assay. The settings on record: 10 µM. Format: functional.
In assay [6] the target is T2, Arginase-2, mitochondrial (Homo sapiens) (UniProt P78540).
T2 sequence (whole entry): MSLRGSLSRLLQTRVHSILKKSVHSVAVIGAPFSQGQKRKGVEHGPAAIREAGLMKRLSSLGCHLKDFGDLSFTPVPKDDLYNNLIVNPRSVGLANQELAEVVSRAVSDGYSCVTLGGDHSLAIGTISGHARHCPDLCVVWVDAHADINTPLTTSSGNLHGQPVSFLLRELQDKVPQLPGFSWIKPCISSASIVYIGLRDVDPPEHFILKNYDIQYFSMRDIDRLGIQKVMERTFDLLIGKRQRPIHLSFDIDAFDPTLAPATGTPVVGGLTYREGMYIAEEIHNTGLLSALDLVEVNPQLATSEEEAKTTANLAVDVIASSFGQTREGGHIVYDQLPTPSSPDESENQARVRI
The assay can be described thus: in vitro enzyme assay to detect the production of urea directly proportional to the activity of Arginase II. Also: in the data most compounds retested in dose-response had high values. To be noted: 33.3 µM. Format: functional.

For assay [7], the target named is T3, Proteasome subunit beta (Trypanosoma cruzi) (UniProt O96673).
T3 sequence (whole entry): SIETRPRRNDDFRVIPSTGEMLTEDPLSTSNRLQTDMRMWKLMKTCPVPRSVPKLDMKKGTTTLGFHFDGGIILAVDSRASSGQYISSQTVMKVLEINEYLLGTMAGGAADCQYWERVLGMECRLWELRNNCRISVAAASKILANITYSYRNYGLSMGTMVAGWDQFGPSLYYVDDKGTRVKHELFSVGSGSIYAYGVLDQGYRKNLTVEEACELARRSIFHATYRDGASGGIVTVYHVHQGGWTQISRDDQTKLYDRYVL
The assay can be described thus: Trypanosoma cruzi proteasome chymotrypsin-like activity (TcProtChymo) assay. Also: in the data most compounds retested in dose-response had high values. Format: functional. The settings on record: 9.37 µM.

Assay [8] is filed under the species Homo sapiens. The assay can be described thus: To identify inhibition of the IFN signalling (Jak-Stat) pathway via expression of an eGFP reporter gene under the control of an IFN-stimulated response element (ISRE) containing MxA promoter. Format: functional. The settings on record: 30 µM. (In a reporter assay the amount or activity of a reporter protein is the signal.)

The target in assay [9] is T4, Tyrosyl-tRNA synthetase, putative (Trypanosoma cruzi (strain CL Brener)) (UniProt Q4DSP6).
T4 sequence (whole entry): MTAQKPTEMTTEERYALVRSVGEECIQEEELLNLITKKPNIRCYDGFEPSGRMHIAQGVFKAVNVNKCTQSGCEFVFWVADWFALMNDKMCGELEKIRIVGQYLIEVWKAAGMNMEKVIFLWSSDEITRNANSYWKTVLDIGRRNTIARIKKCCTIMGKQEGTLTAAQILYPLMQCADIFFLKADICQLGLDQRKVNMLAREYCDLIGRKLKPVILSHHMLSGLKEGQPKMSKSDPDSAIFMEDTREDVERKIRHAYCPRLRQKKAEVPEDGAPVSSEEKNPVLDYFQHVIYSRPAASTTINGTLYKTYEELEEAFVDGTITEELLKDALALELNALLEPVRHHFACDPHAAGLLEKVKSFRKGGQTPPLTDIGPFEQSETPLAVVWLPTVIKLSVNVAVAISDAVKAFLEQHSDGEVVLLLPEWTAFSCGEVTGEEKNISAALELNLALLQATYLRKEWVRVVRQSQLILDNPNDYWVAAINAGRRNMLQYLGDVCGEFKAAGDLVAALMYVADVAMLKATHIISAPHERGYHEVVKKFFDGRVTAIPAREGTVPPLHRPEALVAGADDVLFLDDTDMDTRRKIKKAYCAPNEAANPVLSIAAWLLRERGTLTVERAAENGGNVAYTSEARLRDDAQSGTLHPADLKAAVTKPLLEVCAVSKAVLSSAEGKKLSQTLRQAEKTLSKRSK
The assay can be described thus: Trypanosoma cruzi tyrosyl tRNA synthetase (TcYRS) _High Tyrosine SOP. Also: in the data most compounds retested in dose-response had high values. To be noted: 30 µM. It counts as functional.

Assay [10] deals with T4, Tyrosyl-tRNA synthetase, putative (Trypanosoma cruzi (strain CL Brener)). The assay can be described thus: Trypanosoma cruzi tyrosyl tRNA synthetase (TcYRS) SOP. It counts as functional. To be noted: 30 µM.
Assay [11] concerns the target Chromo domain-containing protein 1 (Saccharomyces cerevisiae (strain ATCC 204508 / S288c) (Baker's yeast)) (UniProt P32657). The assay can be described thus: ScCHD-1 Enzyme Inhibition Assay. Also: in the data most compounds retested in dose-response had high values. It counts as functional. The settings on record: 30 µM.

For some of these results: Results with a measured potency or affinity are listed apart.

Sequence of Sialic acid-binding Ig-like lectin 9 (Homo sapiens) (Q9Y336 whole entry): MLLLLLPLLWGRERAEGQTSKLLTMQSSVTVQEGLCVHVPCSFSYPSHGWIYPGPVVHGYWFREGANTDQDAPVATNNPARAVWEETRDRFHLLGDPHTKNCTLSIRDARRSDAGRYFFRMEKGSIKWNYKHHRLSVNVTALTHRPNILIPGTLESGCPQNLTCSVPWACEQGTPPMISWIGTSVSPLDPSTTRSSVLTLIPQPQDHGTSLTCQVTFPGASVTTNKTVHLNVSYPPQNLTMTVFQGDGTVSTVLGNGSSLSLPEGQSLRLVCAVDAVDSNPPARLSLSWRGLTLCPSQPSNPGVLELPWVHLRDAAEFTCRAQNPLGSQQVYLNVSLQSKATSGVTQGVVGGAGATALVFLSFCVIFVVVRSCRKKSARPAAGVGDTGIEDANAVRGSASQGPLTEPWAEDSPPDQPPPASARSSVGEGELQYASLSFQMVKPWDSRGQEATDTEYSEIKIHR
Sequence of Chromo domain-containing protein 1 (Saccharomyces cerevisiae (strain ATCC 204508 / S288c) (Baker's yeast)) (P32657 whole entry, the tested form may be a part): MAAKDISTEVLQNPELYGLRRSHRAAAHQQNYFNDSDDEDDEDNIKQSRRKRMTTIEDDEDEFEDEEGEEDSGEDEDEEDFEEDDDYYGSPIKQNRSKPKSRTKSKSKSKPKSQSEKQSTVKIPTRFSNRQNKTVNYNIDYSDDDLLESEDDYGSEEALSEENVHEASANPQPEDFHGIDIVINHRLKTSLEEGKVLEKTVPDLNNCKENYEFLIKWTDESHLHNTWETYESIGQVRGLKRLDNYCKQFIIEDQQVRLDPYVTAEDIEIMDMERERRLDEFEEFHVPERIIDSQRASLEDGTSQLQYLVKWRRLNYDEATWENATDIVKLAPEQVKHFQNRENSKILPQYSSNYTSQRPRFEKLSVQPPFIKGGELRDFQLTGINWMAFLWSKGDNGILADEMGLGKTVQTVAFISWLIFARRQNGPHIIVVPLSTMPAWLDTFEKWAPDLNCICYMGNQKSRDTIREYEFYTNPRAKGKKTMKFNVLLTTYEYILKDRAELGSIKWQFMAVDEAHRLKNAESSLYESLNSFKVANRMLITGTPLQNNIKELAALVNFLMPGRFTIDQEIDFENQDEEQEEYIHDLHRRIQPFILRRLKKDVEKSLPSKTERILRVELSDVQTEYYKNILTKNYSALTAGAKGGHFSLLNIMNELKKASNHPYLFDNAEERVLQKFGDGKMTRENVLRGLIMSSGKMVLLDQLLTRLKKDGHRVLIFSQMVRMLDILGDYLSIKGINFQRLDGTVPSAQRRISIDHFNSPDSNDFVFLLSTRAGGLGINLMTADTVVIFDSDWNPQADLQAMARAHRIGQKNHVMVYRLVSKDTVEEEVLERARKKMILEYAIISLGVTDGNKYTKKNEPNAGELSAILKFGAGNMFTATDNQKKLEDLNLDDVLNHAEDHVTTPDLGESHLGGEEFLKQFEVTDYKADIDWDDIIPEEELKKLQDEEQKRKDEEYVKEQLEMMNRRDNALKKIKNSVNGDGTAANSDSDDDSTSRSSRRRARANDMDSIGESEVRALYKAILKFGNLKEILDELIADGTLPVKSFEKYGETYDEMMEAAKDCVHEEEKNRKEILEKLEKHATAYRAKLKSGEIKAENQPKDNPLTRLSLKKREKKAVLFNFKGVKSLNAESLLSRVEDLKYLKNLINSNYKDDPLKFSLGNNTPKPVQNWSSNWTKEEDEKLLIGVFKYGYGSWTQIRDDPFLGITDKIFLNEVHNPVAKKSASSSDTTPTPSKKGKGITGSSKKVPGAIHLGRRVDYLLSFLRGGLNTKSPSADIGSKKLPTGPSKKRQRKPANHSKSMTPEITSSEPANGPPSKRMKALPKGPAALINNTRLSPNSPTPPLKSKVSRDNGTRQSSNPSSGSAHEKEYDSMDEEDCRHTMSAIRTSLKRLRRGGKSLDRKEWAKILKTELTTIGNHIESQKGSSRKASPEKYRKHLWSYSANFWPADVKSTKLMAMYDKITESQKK
Sequence of Protein translocase subunit SecA (Escherichia coli (strain K12)) (P10408 whole entry): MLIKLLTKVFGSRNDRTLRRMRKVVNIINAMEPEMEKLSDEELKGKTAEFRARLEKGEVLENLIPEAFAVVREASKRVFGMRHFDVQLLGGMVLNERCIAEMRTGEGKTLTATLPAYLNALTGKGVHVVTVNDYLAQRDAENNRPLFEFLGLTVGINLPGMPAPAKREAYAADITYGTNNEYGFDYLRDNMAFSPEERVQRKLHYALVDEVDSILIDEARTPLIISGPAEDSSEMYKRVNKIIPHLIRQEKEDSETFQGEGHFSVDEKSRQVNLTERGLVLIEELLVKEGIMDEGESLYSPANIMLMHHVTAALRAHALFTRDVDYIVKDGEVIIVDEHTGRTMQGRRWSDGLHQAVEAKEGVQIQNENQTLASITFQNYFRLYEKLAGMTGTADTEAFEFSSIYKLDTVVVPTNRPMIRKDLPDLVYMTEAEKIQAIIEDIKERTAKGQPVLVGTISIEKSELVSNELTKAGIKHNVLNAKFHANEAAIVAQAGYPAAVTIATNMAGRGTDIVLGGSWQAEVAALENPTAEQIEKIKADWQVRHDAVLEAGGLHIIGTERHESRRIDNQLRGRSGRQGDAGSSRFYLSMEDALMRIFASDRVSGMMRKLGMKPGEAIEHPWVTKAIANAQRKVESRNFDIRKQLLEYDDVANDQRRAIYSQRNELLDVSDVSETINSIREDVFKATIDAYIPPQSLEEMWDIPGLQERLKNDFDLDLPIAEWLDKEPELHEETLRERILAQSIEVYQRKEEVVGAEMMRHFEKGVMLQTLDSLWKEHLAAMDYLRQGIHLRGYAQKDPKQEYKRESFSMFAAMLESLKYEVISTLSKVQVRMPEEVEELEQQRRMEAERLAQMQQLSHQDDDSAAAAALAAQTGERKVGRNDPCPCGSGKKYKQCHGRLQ

For `CC(C)NC(=O)N1CCC2(CC(C(=O)NCc3cccnc3)=NO2)C1` (stereo not drawn), the Percent Effect in [1] is -0.964%; in assay [2], 2.67%; in assay [3], 4.37%; in assay [4], 10.3%; in assay [5], -5.99%; in assay [6] it was -2.69%. The Percent Effect in [7] was 8.89%; in assay [8] it was 8.43%; in assay [9], -3.12%; in assay [10], 0%; in [11], 1.61%.

Consider `CCN(CC(=O)NC(C)C)S(=O)(=O)N1CCC(C)C1` (stereo not drawn), for which the Percent Effect was -2.1% in assay [1]; 0% in [2]; -2.33% in [3]; -4.69% in assay [4]; 2.05% in [5]; 1.24% in assay [6]. For the same compound, the Percent Effect is 5.24% in [7]; -14.3% in assay [8]; 1.07% in assay [9]; 6.17% in assay [10]; -6.4% in assay [11].

As to `CC(=O)N1[C@H](Cn2cncn2)C[C@@H]2CN(c3ccc(C)nn3)CC[C@@H]21`, the Percent Effect in assay [1] is -0.849%; in assay [2] it was 2.6%; in assay [3], 1.33%; in assay [4] it was 0.483%; in assay [5] it was 3.83%; in assay [6], 0%. Besides, the Percent Effect was 9.98% in assay [7]; -9.62% in assay [8]; -1.07% in assay [9]; 1.24% in assay [10]; -3.45% in assay [11].

As for `Cc1cc2cc(C(=O)N[C@@H]3CC[C@@H](N4CCOCC4)[C@@H]3O)ccc2o1`, the Percent Effect in assay [1] was 1.28%; in assay [2] it was 17.6%; in assay [3], 5.33%; in assay [4], -5.41%; in [5] it was 2.57%; in assay [6] it was -0.232%. Further, the Percent Effect was 13.4% in [7]; 29.4% in [8]; 5.38% in assay [9]; 3.9% in assay [10]; -10.2% in [11].

For `Cc1cc(=O)n2ncnc2n1CC(O)c1ccccc1Cl` (stereo not drawn), the Percent Effect was -0.278% in assay [1]; 7.89% in assay [2]; 6.81% in [3]; -5.31% in [4]; -6.52% in [5]; -8.28% in [6]. The Percent Effect in assay [7] is 18.1%; in assay [8] it was -6.46%; in assay [9], 3.19%; in assay [10] it was 7.79%; in [11], -2.48%.

With `Cc1nc2cc(C(=O)N3CCCC(n4cncn4)C3)ccc2n1C` (stereo not drawn), the Percent Effect is -4.14% in assay [1]; 5.41% in assay [2]; -2.29% in assay [3]; 11.4% in assay [4]; 9.75% in assay [5]; -0.924% in assay [6]. Moreover, the Percent Effect was -5.21% in assay [7]; 0.593% in assay [8]; 3.96% in assay [9]; 13.4% in assay [10]; -2.87% in [11].

With `Cc1ccc(C)c(OCCN2CCC(N3CCNC3=O)CC2)c1`, the Percent Effect in assay [1] is -3.83%; in assay [2] it was 10.8%; in assay [3], -16.9%; in assay [4] it was 6.39%; in assay [5], -2.69%; in assay [6] it was 2.03%. Also, the Percent Effect in [7] is 1.62%; in assay [8] it was 6.79%; in assay [9], 4.95%; in assay [10], 13.4%; in [11], -0.537%.

As to `Cc1nc([C@@H]2C[C@@H]3CCN(C(=O)c4occc4C)C[C@H]3O2)no1`, the Percent Effect in assay [1] was -6.42%; in assay [2], 0%; in [3] it was 6.51%; in [4] it was 3.94%; in [5], -1.74%; in assay [6], -52.1%. For the same compound, the Percent Effect was 4.1% in assay [7]; 7.9% in assay [8]; -1.04% in assay [9]; -5% in assay [10]; -4.87% in [11].

These data come from ChEMBL document CHEMBL3988442, “University of Dundee, Small-Polar-MMV Screening Library” (2021).
